# Results taken from ChEMBL document CHEMBL4513216, “Probing the Open Global Health Chemical Diversity Library for Multistage-Active Starting Points for Next-Generation Antimalarials” (ACS Infect Dis, 2020).
# The whole screen tested about 68,000 compounds, of which about 2,700 (4%) showed an effect of 50% or more. What follows is part of a selection rich in strong results, with near analogues and random picks from the rest.
# Tested on: Plasmodium berghei
# Assay: Screen against P. berghei liver stage (PbLuc), transformed with Luciferase, at 2uM
# Assay type: functional, HepG2
# Conditions: tested at 2 uM
row,Structure (SMILES),INHIBITION
1,CCc1ccc(CN2CCN(c3cccc(OC)c3)C(=O)C2)nc1,-18.92%
2,COCC(=O)N1CCc2cccc(S(=O)(=O)N3CCOCC3)c2C1,13.24%
3,CNC(=O)[C@H]1C[C@H]2OCC[C@H]2N(CC2CCOCC2)C1,-14.24%
4,CCC(CO)(CO)NC(=O)C1CCC(=O)N(CCc2ccccc2)C1 (stereo not given),-19.02%
5,CN(C)C(=O)CN1C[C@H]2CCN(Cc3ccccc3)CC[C@H]2S1(=O)=O,-10.78%
6,O=C1COC2(COCCN(c3ccccn3)C2)CN1c1cccc(F)c1 (stereo not given),16.2%
7,CC1(C)CN(C(=O)Nc2cc(C(F)(F)F)c[nH]c2=O)CCO1,33.92%
8,O=C(O)C1(Oc2ccc3ccccc3c2)CCN(c2ccncc2)CC1,2.04%
9,CCC[C@H]1CN(S(=O)(=O)c2ccc(-c3c(C)noc3C)s2)C[C@@H]1N,29.53%
10,CC(NC(=O)NCc1cccs1)c1ccc2c(c1)CCC(=O)N2 (stereo not given),16.84%
11,Cc1nc(CNC(=O)NC(C)c2ccc3c(c2)OCCCO3)cs1 (stereo not given),-10.62%
12,CCCN1C[C@@H]2CC[C@H]1CN(Cc1cccc(O)c1)C2,-1.63%
13,COCCN1CCN(c2ccc(CN(C)C)cn2)CC1,-0.85%
14,CC(C)CN1CCC2(CCN(Cc3ccoc3)CC2)C1=O,44.43%
15,CC(C)OCCSc1nnnn1C1CCOCC1,17.37%
16,Cc1nc(C2CCCN2CCCS(=O)(=O)N(C)C)no1 (stereo not given),9.36%
17,Cc1nc(C)n(CC2CCCCN2c2ccnc(-c3ccccc3)n2)n1 (stereo not given),-22.89%
18,Cc1cc(C)n(C2CCCN(C(=O)c3ccc(N(C)C)nc3)C2)n1 (stereo not given),-35.65%
19,CCc1nc(-c2ccc(C(=O)N3CCC4(CC3)OCCO4)cc2)no1,59.75%
20,CC(C)c1cc(C(=O)NCC(O)C2CCOCC2)nn1C(C)(C)C (stereo not given),-31.6%
21,Cc1ccc(CC(=O)Nc2cc(C(C)C)n[nH]2)cn1,29.54%
22,COc1ccc(CN2CCCC3(CCN(c4ccsc4)C3=O)C2)cc1 (stereo not given),7.21%

row,Structure (SMILES),INHIBITION
1,CCC[C@H]1CN(S(=O)(=O)c2ccccc2)C[C@@H]1N,24.12%
2,COCC1CN(c2ccc(Cl)cc2C#N)CCO1 (stereo not given),29.3%
3,Cc1ccc(C)c(OCc2cc(C(=O)N(C)Cc3nonc3C)no2)c1,50.86%
4,Cc1cc(CN(C)C(=O)CN2CCCC2=O)no1,51.36%
5,Cc1ccc(CN(C(=O)NC2CCS(=O)(=O)C2)C2CC2)o1 (stereo not given),1.88%
6,COc1ccc(S(=O)(=O)Cc2cc(C)on2)cc1,21.24%
7,CC(C)CNc1cc(-c2c[nH]nc2C2CCN(C(=O)C3CC3)C2)ccn1 (stereo not given),13.98%
8,CC(C)C(=O)N1CC2(CCN(CC(C)(C)C)CC2)C1,50.72%
9,COc1cccc(C(O)CN2CCN(C(=O)c3ccsc3)CC2)c1 (stereo not given),38.49%
10,O=C(NCc1nnc2ccccn12)N1CCOC(c2ccsc2)C1 (stereo not given),63.39%
11,O=C(C1CC1)N1CCC2(CCN2Cc2ccc(F)cc2)C1 (stereo not given),31.52%
12,CCCC(=O)N1CCC2(CC1)CC(NC(C)=O)c1ccccc1O2 (stereo not given),-25.44%
13,CCCc1nc(C)c(C(=O)NS(=O)(=O)c2ccc(C#N)cc2)s1,55.63%
14,Cc1ccc(C(=O)N(C)CC(=O)Nc2cccc(C)n2)cn1,23.76%
15,CC(C)CN(CC(O)c1ccc(F)cc1)C(=O)c1cc[nH]n1 (stereo not given),10.91%
16,CC(=O)N1CCC2(CC1)CN(C)C(=O)C[C@H]2C(F)(F)F,64.92%
17,Cc1ccnc(C2CCN(c3ccnc(C)n3)C2)n1 (stereo not given),17.24%
18,CCc1n[nH]c(C2CN(C(=O)CCn3ccccc3=O)CCO2)n1 (stereo not given),-27.5%
19,Cc1cc(C(=O)N(CC(C)C)CC(O)c2ccc(F)cc2)[nH]n1 (stereo not given),51.96%
20,CC(=O)NCC1CCC2(CCN(c3ncc(C)cn3)CC2)O1 (stereo not given),58.03%
21,CCN1c2ccc(-c3cncn3CC(=O)NC(C)(C)C)cc2CC1C (stereo not given),51.57%
22,Cc1cnccc1N1CCN(C(=O)C2CC3(CCNCC3)CN2)CC1 (stereo not given),-28.32%

row,Structure (SMILES),INHIBITION
1,CC(NCc1cccnc1)c1cc2c(cc1Br)OCCO2 (stereo not given),52.83%
2,CCN(CCS(=O)(=O)CC)CC1CCCO1 (stereo not given),1.03%
3,COC(=O)c1ccc(Cl)c(NS(=O)(=O)c2cnn(C)c2)c1,50.48%
4,CCN(C(C)c1cccc(O)c1)S(=O)(=O)c1cccnc1 (stereo not given),52.83%
5,CCc1nc(C2CCCN2C(=O)c2ccc(N3CCCC3)nn2)no1 (stereo not given),63.46%
6,Fc1cccc(Cl)c1Cn1ncnc1CSCCN1CCCC1,2.76%
7,Cn1ncc(N2CCOC(CCNC(=O)NC(C)(C)C)C2)cc1=O (stereo not given),39.32%
8,CCOc1cc(C(=O)N2CCCC(c3noc(C(C)C)n3)C2)ccn1 (stereo not given),64.16%
9,CC(Cn1cncn1)NC(=O)NCC(C)(C)Cc1ccccc1 (stereo not given),46.98%
10,COCC1CC2(CCN(S(=O)(=O)C3CC3)CC2)CN1c1ncccn1 (stereo not given),15.39%
11,CCN(C)c1cc(CNC(=O)CNC(=O)CC2CCCCC2)ccn1,-15.05%
12,O=C(c1ccoc1)N(Cc1ccncc1)C1CC1,-37.38%
13,Cc1cccc(-c2ncc(CNC(C)Cc3ccncc3)cn2)c1 (stereo not given),24.23%
14,O=C(CCN1CCCC1c1cccs1)N1CCc2sccc2C1 (stereo not given),7.54%
15,CC(C(=O)NCc1ccc(N2CCN(C)CC2)nc1)n1cccn1 (stereo not given),23.16%
16,CCc1ncc(CN2C[C@@H]3CC[C@H]2CN(C(=O)C2CCC2)C3)cn1,12.3%
17,COc1cc(OC)c(C2CC(=O)Oc3cc(C)[nH]c(=O)c32)c(OC)c1 (stereo not given),14.96%
18,O=C1CC(c2ccc(O)cc2)c2sc(C(=O)O)c(-c3ccccc3)c2N1 (stereo not given),20.4%
19,CN(CCc1ccccc1)Cc1cc(C(=O)N2CCCC2(C)C)no1,61.89%
20,Cc1cc(NC(=O)CN2CCCC2c2noc(C(C)C)n2)no1 (stereo not given),21.12%
21,Cc1cnc(CN(C)C2CCN(CCCc3cnn(C)c3)C2)o1 (stereo not given),8.42%
22,CN1CCC(NC(=O)Nc2cnn(-c3ccccc3Cl)c2)C1=O (stereo not given),15.75%

row,Structure (SMILES),INHIBITION
1,COc1cc(Cl)ccc1CNC(=O)N(C)C(C)CS(C)(=O)=O (stereo not given),-22.82%
2,O=C1CC(c2ccc(C(=O)O)cc2)c2ncn(-c3cccc(Cl)c3)c2N1 (stereo not given),53.61%
3,O=C(CN1C(=O)CCC1=O)N1CCC(CSCc2ccco2)CC1,44.23%
4,CCN(CC)S(=O)(=O)NCC(O)c1c(Cl)cccc1Cl (stereo not given),51%
5,CS(=O)(=O)N1CCC2(CC1)COC(COc1ccccn1)C2 (stereo not given),46.32%
6,CCCC(C)NCc1cnc(-c2cccc(C)c2)nc1 (stereo not given),56.47%
7,O=C(Nc1cnc2n1CCCC2)c1cccc(NC(=O)C2CCCC2)c1,22%
8,COCC1CN(Cc2cccnc2)Cc2nnn(CC3CC3)c21 (stereo not given),-94.44%
9,COC(=O)CCCNC(=O)Nc1ccccc1OC,-3.99%
10,CCc1cc(NCCCN(C)C2CCCC2)ncn1,36.22%
11,O=C1CC(NS(=O)(=O)c2ccc3ccccc3c2)CN1 (stereo not given),2.11%
12,COCCN1CCOCC12CCN(C(=O)c1cccnc1)CC2,0.91%
13,Cc1cccc(C(=O)NC(C)CN2CCCC2=O)n1 (stereo not given),5.91%
14,Cn1ccnc1CN1CCCC2(CCN(CC3CCCO3)CC2)C1 (stereo not given),26.46%
15,O=C(c1cocn1)N1CCC2(CC1)CC(OCC1CC1)CO2 (stereo not given),1.33%
16,Cc1c(Cl)cccc1N1CC(c2nnc(N)s2)CC1=O (stereo not given),8.41%
17,CN(C)C(=O)COC[C@]12COC[C@H]1CN(Cc1ccccc1)C2,42.18%
18,O=C(CCc1ccc(O)cc1)N1CCC(Cc2ccc(CO)cc2)C1 (stereo not given),11.28%
19,CC(C)(C)c1nc(NS(=O)(=O)c2ccc(F)cc2)no1,-56.23%
20,NCC1(c2cccc(C(F)(F)F)c2)CC1,74.11%
21,CCS(=O)(=O)CCN1CCCC1c1noc(C2CC2)n1 (stereo not given),51.21%
22,CN(C)C[C@@H]1C[C@@H]2CN(C(=O)c3ccoc3)CC[C@@H]2N1CC1CC1,-72.76%

row,Structure (SMILES),INHIBITION
1,CC(Sc1nnnn1C1CCOCC1)C(F)(F)F (stereo not given),5.55%
2,CCc1nc(C2CCCN(C(=O)c3ccc4[nH]nnc4c3)C2)no1 (stereo not given),38.72%
3,Cn1nccc1CCC(=O)N1CCCC(Cc2cccnc2)C1 (stereo not given),-24.85%
4,CN1CCCC1CNC(=O)CCOc1ccc(Br)cc1 (stereo not given),-80.31%
5,Cc1nc(N2CCCC2C(=O)NC(C)(C)CO)nc2ccccc12 (stereo not given),26.49%
6,Cc1nc2ccccc2n1CCNCc1cccc(C#N)c1,-5.59%
7,O=C(CCN1CCCCC1)N1CCC(Cc2ccc(CO)cc2)C1 (stereo not given),50.61%
8,C1CCC(NCC2(N3CCOCC3)CCSC2)C1 (stereo not given),-20.95%
9,CC(C)c1nc(C2CCCN2c2ccnc(C3CCCC3)n2)no1 (stereo not given),14.92%
10,CCC(C)NC(=O)NCc1cc2n(n1)CCCN(C1CCCCC1)C2 (stereo not given),-15.12%
11,CN(C)CC1CN(Cc2coc(-c3ccc(Cl)cc3)n2)CCO1 (stereo not given),35.23%
12,Cc1c(Cl)cc(C(=O)N(CCO)Cc2nccn2C)cc1Cl,55.84%
13,Cc1cc(C2CCCN(S(=O)(=O)N(C)C)C2)ccn1 (stereo not given),-5.34%
14,CCCc1n[nH]c(C2CN(Cc3nnc(C4CC4)n3C)CCO2)n1 (stereo not given),30.05%
15,CN(Cc1cccnc1)C1CC2(CCN(Cc3ccccn3)CC2)C1,27.9%
16,CCOc1ccc(Br)cc1-c1cc(N)[nH]n1,9.66%
17,Cn1cnc(S(=O)(=O)N2CC3(CCN(CC4CC4)C3)C2)c1,35.84%
18,Cn1ccc(CN2CCC(CC(=O)N3CCCC3)CC2)cc1=O,14.5%
19,NCc1cn(CC2CCCN(C(=O)CC3=CCCCC3)C2)nn1 (stereo not given),16.72%
20,OC1(CNC2CCN(c3ccccn3)CC2)CCc2ccccc21 (stereo not given),29.13%
21,Cc1ccc(C(=O)N2CCC[C@@H]2Cn2nnc3c(O)nc(C)nc32)cc1,-15.93%
22,OC1(CNC2CCN(Cc3ccncc3)CC2)CCc2ccccc21 (stereo not given),-49.57%
